The supplement of paper PMC8728848
About 410 targets per protein were measured; listed, in parts, are those with the strongest signals and a random draw of the rest.

Experiments:
Test in all cases: glycan array binding signal (z-score within array); higher = stronger binding
Settings in all cases: glycan notation: IUPAC condensed, linker removed
[1] = biological target: GalNAc(b1-4)GlcNAc
Procedure, shortened: (§1)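 Arrays were curated from the Consortium for Functional Glycomics database, 3228 in total, and kept only where the protein sequence was available. Binding is expressed as a within-array Z-score. This score was averaged across arrays of the same protein sequence at different concentrations or buffers and across linkers, and negative values can be read as non-binding.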

[2] = biological target: GlcNAc(b1-2)Man(a1-3)[GlcNAc(b1-4)][GlcNAc(b1-2)Man(a1-6)]Man(b1-4)GlcNAc(b1-4)[Fuc(a1-6)]GlcNAc
Procedure, shortened: as §1

[3] = biological target: GlcNAc(b1-3)Fuc
Procedure, shortened: as §1

[4] = biological target: GlcNAc(b1-3)Gal(b1-4)GlcNAc(b1-2)Man(a1-3)[GlcNAc(b1-3)Gal(b1-4)GlcNAc(b1-2)Man(a1-6)]Man(b1-4)GlcNAc(b1-4)GlcNAc
Procedure, shortened: as §1

[5] = biological target: GlcNAc(b1-3)Gal(b1-4)GlcNAc(b1-3)Gal(b1-4)GlcNAc(b1-3)Gal(b1-4)GlcNAc(b1-2)[GlcNAc(b1-3)Gal(b1-4)GlcNAc(b1-3)Gal(b1-4)GlcNAc(b1-3)Gal(b1-4)GlcNAc(b1-6)]Man(a1-6)[GlcNAc(b1-3)Gal(b1-4)GlcNAc(b1-3)Gal(b1-4)GlcNAc(b1-3)Gal(b1-4)GlcNAc(b1-2)Man(a1-3)]Man(b1-4)GlcNAc(b1-4)[Fuc(a1-6)]GlcNAc
Procedure, shortened: as §1

[6] = biological target: GlcNAc(b1-3)Gal(b1-4)GlcNAc(b1-3)Gal(b1-4)GlcNAc(b1-3)Gal(b1-4)GlcNAc(b1-3)Gal(b1-4)GlcNAc(b1-2)Man(a1-3)[GlcNAc(b1-3)Gal(b1-4)GlcNAc(b1-3)Gal(b1-4)GlcNAc(b1-3)Gal(b1-4)GlcNAc(b1-3)Gal(b1-4)GlcNAc(b1-2)Man(a1-6)]Man(b1-4)GlcNAc(b1-4)[Fuc(a1-6)]GlcNAc
Procedure, shortened: as §1

[7] = biological target: GlcNAc(b1-3)Gal(b1-4)GlcNAc(b1-6)[GlcNAc(b1-3)]Gal(b1-4)GlcNAc
Procedure, shortened: as §1

[8] = biological target: Kdn(a2-3)Gal(b1-3)GalNAc
Procedure, shortened: as §1

[9] = biological target: Kdn(a2-3)Gal(b1-4)Glc
Procedure, shortened: as §1

[10] = biological target: Man(a1-2)Man(a1-3)[Man(a1-2)Man(a1-6)]Man(a1-6)[Man(a1-2)Man(a1-2)Man(a1-3)]Man(b1-4)GlcNAc(b1-4)GlcNAc
Procedure, shortened: as §1

[11] = biological target: Man(a1-6)Man
Procedure, shortened: as §1

[12] = biological target: Neu5Ac(a2-3)Gal(b1-3)GalNAc(b1-4)[Neu5Ac(a2-8)Neu5Ac(a2-3)]Gal(b1-4)Glc
Procedure, shortened: as §1

[13] = biological target: Neu5Ac(a2-3)Gal(b1-4)Glc
Procedure, shortened: as §1

[14] = biological target: Neu5Ac(a2-3)Gal(b1-4)GlcNAc(b1-2)Man(a1-3)[GlcNAc(b1-4)][Neu5Ac(a2-3)Gal(b1-4)GlcNAc(b1-2)Man(a1-6)]Man(b1-4)GlcNAc(b1-4)GlcNAc
Procedure, shortened: as §1

[15] = biological target: Neu5Ac(a2-3)Gal(b1-4)GlcNAc(b1-2)[Neu5Ac(a2-3)Gal(b1-4)GlcNAc(b1-6)]Man(a1-6)[Neu5Ac(a2-3)Gal(b1-4)GlcNAc(b1-2)Man(a1-3)][GlcNAc(b1-4)]Man(b1-4)GlcNAc(b1-4)GlcNAc
Procedure, shortened: as §1

[16] = biological target: Neu5Ac(a2-3)Gal(b1-4)[Fuc(a1-3)]GlcNAc(b1-6)[Gal(b1-3)]GalNAc
Procedure, shortened: as §1

[17] = biological target: Neu5Ac(a2-6)Gal(b1-4)GlcNAc(b1-2)Man(a1-6)Man(b1-4)GlcNAc(b1-4)GlcNAc
Procedure, shortened: as §1

[18] = biological target: Neu5Ac(a2-6)Gal(b1-4)GlcNAc(b1-2)Man(a1-6)[GlcNAc(b1-2)Man(a1-3)]Man(b1-4)GlcNAc(b1-4)GlcNAc
Procedure, shortened: as §1

[19] = biological target: Neu5Ac(a2-6)Gal(b1-4)GlcNAc(b1-3)Gal(b1-4)GlcNAc(b1-3)Gal(b1-4)GlcNAc(b1-2)Man(a1-3)[Neu5Ac(a2-6)Gal(b1-4)GlcNAc(b1-3)Gal(b1-4)GlcNAc(b1-3)Gal(b1-4)GlcNAc(b1-2)Man(a1-6)]GalNAc
Procedure, shortened: as §1

[20] = biological target: Neu5Ac(a2-6)Gal(b1-4)GlcNAc(b1-3)GalNAc
Procedure, shortened: as §1

[21] = biological target: Neu5Ac(a2-6)GalNAc(b1-4)GlcNAc6S
Procedure, shortened: as §1

[22] = biological target: Neu5Ac(a2-8)Neu5Gc(a2-3)Gal(b1-4)GlcNAc
Procedure, shortened: as §1

[23] = biological target: Neu5Ac9Ac(a2-3)Gal(b1-4)GlcNAc
Procedure, shortened: as §1

[24] = biological target: Neu5Ac9Ac(a2-6)Gal(b1-4)GlcNAc
Procedure, shortened: as §1

[25] = biological target: Neu5Gc(a2-6)GalNAc
Procedure, shortened: as §1

[26] = biological target: Neu5Gc(a2-8)Neu5Gc(a2-3)Gal(b1-4)GlcNAc(b1-3)Gal(b1-4)GlcNAc
Procedure, shortened: as §1

B1: PX9937A-bvu-521-23-521 (Bacteroides vulgatus) (protein)
chain: LDLAPEDYYGAGNFWKEASQPKAFMLGLHAQLRSYYDMFYTLGELRGGTQRVGTSSLNTSLNYADIRSQNISEDIPGISNWNGLYSPIMQVNHFIQEVENGCTFLDDATRSRYLGQAYGMRALYYFMLYRTFGGVPLITKVDILDGKPSADKFYVERATPEATMEFIKADINKSENYFGNNTSFDAYDWSRYATLMLKAEIYMWAAKVSITGFTATGATDLQTAKTALSGIIGHFELMDNFASIFSCDNKKNTEIIFAMPFIEGEASNDGGRFLYQDAVFLGQAYGRNGKVIEKDTLNLKGTGGVFRDEYTEDFWKTFKEGDSRRDATFMEYYMKNDNGTLSEFGCVMKKRIGTINSNDNRIYISDIPVYRYADALLMMAEIENGLNNPCASYINEVRKRAYGDTFEENKYTEGSYAENELAILQERDKEFVSEGKRWFDVLRMHDASGRSLVFSANANYPGTNPILGTEEAYKMLWPVNIGTLNVNPLLTQTPGYGKK
glycan array binding signal (z-score) [1]: 2.94 | glycan array binding signal (z-score) [2]: -0.211 | glycan array binding signal (z-score) [3]: 2.63 | glycan array binding signal (z-score) [4]: 2.54 | glycan array binding signal (z-score) [5]: -0.128 | glycan array binding signal (z-score) [6]: -0.708 | glycan array binding signal (z-score) [7]: -0.214 | glycan array binding signal (z-score) [8]: 2.84 | glycan array binding signal (z-score) [9]: -0.287 | glycan array binding signal (z-score) [10]: -0.427 | glycan array binding signal (z-score) [11]: 4.8 | glycan array binding signal (z-score) [12]: 0.038 | glycan array binding signal (z-score) [13]: 0.96 | glycan array binding signal (z-score) [14]: -0.062 | glycan array binding signal (z-score) [15]: -0.581 | glycan array binding signal (z-score) [16]: -0.51 | glycan array binding signal (z-score) [17]: -0.252 | glycan array binding signal (z-score) [18]: -0.416 | glycan array binding signal (z-score) [19]: 0.232 | glycan array binding signal (z-score) [20]: -0.431 | glycan array binding signal (z-score) [21]: 0.342 | glycan array binding signal (z-score) [22]: 10.6 | glycan array binding signal (z-score) [23]: 0.442 | glycan array binding signal (z-score) [24]: 0.304 | glycan array binding signal (z-score) [25]: -0.419 | glycan array binding signal (z-score) [26]: -0.58
